Here are results for 37 compounds from PubChem BioAssay (EPA / NIEHS).

Test [1] in a line: NVS_IC_rCaBTZCHL: NovaScreen (NVS) Ion Channel Assay for Calcium Channel, Type L, Benzothiazepine Site (CaBTZCHL) (AID 2283337). The method, boiled down:
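Rat cortical membrane preparation, cell-free. Radioligand displaced by test chemical; 1.5 h incubation; filtration, scintillation count. DMSO = negative control/baseline. Primary: duplicate, 25 uM; secondary: concentration series.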

A further test concerns NCBI gene 100848466. The test is described as follows: NVS_NR_bPR: NovaScreen (NVS) Nuclear Receptor Binding Assay for bovine Progextron Receptor (PR) (AID 2283343).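 Also: actives lower bound radioligand signal below DMSO meaning displacement of the label.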 The method, boiled down:
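Scintillation counts of bound radioligand were read 18 hours after chemical addition to membranes extracted from bovine uterus. Displacement was scored as loss of signal relative to DMSO controls. Screening began at 25 uM in duplicate.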

The target of test [2] is human Constitutive Androstane Receptor (CAR), NR1I3 (gene 9970) (UniProt Q14994). The test is described as follows: NVS_NR_hCAR_Antagonist: NovaScreen (NVS) Nuclear Receptor Binding Assay for human Constitutive Androstane Receptor Antagonism (CAR) (AID 2283344). Summed up: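 Single 25 uM duplicate primary screen, with concentration-series follow-up on actives. Cell-free binding format run in antagonist mode, TR-FRET signal taken 1 h post-dose; activity is signal loss relative to DMSO.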

Test [3] deals with Androgen Receptor/SRC-1 Co-activator, AR (gene 367) (UniProt P10275). The test is described as follows: OT_AR_ARSRC1_0480: Odyssey Thera (OT) 8-hour HEK293T Protein-Complementation Assay for Androgen Receptor/SRC-1 Co-activator (AID 2283354).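 Also: hits raise the complementation signal above DMSO so AC50 marks enhancers.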 The method, boiled down: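 Split-Venus PCA, stable HEK293T, AR/SRC-1 fusions; 8 h exposure. Readout: 488nm N/C fluorescence ratio, ≥400 cells/image; fitted upward vs DMSO baseline.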

In test [4] the target is Estrogen receptor (Homo sapiens) (UniProt P03372). The test is described as follows: OT_ER_ERaERa_1440: Odyssey Thera (OT) 24-hour HEK293T Protein-Complementation Assay for Estrogen Receptor-alpha/-alpha Homodimer (AID 2283349).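 Also: hits raise fluorescence above DMSO for agonists and antagonists alike.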 Summed up:
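Cells (HEK293T) carrying the fragment-tagged ERα LBD (aa 310-547) pair are treated with chemical for 24 hours. Nuclear and/or cytoplasmic fluorescence is then quantified on a laser scanning cytometer. Activity is scored as signal gain against DMSO.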

The target is the same in test [5]. The test is described as follows: OT_ER_ERaERa_0480: Odyssey Thera (OT) 8-hour HEK293T Protein-Complementation Assay for Estrogen Receptor-alpha/-alpha Homodimer (AID 2283351).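 Also: rise in fluorescence from reassembled reporter fragments on ERα LBD homodimer in nucleus or whole cell.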 Summed up: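 Read-out: fluorescence intensity rise relative to DMSO, nuclear for agonists, nuclear plus cytoplasmic for antagonists. Construct is the ERα LBD (aa 310-547) homodimer fragment-complementation pair, stably expressed in HEK293T; exposure 8 h.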

For test [6], the target named is Estrogen receptor (Homo sapiens) + Estrogen receptor beta (Homo sapiens) (UniProt P03372+Q92731). The test is described as follows: OT_ER_ERaERb_0480: Odyssey Thera (OT) 8-hour HEK293T Protein-Complementation Assay for Estrogen Receptor-alpha/-beta Heterodimer (AID 2283352). Summed up: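 Fluorescence increase from reconstituted reporter fragments, quantified by laser scanning cytometer, reflects ER-alpha/ER-beta heterodimer formation in human HEK293T cells. Exposure 8 h; positive-direction fitting against DMSO vehicle.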

In test [7] the target is Estrogen receptor (Homo sapiens) (UniProt P03372). The test is described as follows: NVS_NR_hER: NovaScreen (NVS) Nuclear Receptor Binding Assay for human Estrogen Receptor (ER) (AID 2283348). The method, boiled down:
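MCF7-derived receptor extract, radiolabelled ligand, competitive displacement. Read: scintillation counts at 18 h. DMSO = negative control/baseline. Primary 25 uM duplicate; follow-up concentration–response.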

The target in test [8] is chimpanzee Androgen Receptor (AR), AR (gene 747460) (UniProt O97775). Description: NVS_NR_cAR: NovaScreen (NVS) Nuclear Receptor Binding Assay for chimpanzee Androgen Receptor (AR) (AID 2283346).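 Also: radioligand displacement from AR measured by scintillation counting in a cell-free assay; a loss of bound radioligand signal versus DMSO counts as binding.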 Summed up:
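Radioligand binding to chimpanzee AR expressed in Sf9/Sf21 cells, cell-free, measured 72 h after dosing by lysate-based scintillation counting. Loss of signal vs DMSO; initial duplicate screen at 25 uM, actives retested in concentration series.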

Each structure is given as a SMILES string. Inconclusive results are not listed. Activity calls are given as the source filed them. The calls were made as follows: active = hit-call score of the fitted dose curve at least 0.9, where 1 is the maximum; inconclusive = response in the unintended direction; inactive = score below 0.9.

Chain of Estrogen receptor (Homo sapiens) (P03372 whole entry, looked up, the tested form may be a part): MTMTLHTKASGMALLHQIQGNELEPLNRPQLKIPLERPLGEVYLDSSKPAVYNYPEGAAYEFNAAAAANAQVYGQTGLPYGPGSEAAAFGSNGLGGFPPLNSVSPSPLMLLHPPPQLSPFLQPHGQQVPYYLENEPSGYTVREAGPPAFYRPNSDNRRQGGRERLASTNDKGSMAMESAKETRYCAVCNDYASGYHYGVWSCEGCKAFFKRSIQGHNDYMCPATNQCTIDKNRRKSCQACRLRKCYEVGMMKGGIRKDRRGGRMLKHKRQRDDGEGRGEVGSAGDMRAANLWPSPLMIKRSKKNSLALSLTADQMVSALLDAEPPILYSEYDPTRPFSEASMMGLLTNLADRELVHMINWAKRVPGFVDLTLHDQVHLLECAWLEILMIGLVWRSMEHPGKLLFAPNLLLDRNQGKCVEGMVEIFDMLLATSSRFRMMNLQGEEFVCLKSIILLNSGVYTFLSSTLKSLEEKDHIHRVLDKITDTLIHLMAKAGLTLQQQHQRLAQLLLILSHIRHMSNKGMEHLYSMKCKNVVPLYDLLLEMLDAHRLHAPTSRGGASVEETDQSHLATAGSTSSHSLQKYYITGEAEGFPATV
Chain of Estrogen receptor (Homo sapiens) + Estrogen receptor beta (Homo sapiens) (P03372 whole entry, looked up, the tested form may be a part): as above
Chain of Estrogen receptor (Homo sapiens) + Estrogen receptor beta (Homo sapiens) (Q92731 whole entry, looked up, the tested form may be a part): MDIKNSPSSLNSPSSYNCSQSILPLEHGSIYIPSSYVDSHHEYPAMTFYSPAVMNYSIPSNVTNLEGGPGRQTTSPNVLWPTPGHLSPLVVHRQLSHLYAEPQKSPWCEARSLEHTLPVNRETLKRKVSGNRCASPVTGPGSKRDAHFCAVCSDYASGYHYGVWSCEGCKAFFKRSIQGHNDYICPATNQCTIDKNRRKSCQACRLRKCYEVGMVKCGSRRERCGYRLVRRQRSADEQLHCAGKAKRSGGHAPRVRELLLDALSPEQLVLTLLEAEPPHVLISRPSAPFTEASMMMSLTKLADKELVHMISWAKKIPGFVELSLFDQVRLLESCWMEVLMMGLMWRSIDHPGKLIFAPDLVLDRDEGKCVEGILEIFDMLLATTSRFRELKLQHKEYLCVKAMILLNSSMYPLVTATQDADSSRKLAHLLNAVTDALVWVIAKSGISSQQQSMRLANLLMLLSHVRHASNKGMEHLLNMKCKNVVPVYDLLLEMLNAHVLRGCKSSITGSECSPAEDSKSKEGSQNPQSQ
Chain of Androgen Receptor/SRC-1 Co-activator, AR (gene 367) (P10275 whole entry, looked up, the tested form may be a part): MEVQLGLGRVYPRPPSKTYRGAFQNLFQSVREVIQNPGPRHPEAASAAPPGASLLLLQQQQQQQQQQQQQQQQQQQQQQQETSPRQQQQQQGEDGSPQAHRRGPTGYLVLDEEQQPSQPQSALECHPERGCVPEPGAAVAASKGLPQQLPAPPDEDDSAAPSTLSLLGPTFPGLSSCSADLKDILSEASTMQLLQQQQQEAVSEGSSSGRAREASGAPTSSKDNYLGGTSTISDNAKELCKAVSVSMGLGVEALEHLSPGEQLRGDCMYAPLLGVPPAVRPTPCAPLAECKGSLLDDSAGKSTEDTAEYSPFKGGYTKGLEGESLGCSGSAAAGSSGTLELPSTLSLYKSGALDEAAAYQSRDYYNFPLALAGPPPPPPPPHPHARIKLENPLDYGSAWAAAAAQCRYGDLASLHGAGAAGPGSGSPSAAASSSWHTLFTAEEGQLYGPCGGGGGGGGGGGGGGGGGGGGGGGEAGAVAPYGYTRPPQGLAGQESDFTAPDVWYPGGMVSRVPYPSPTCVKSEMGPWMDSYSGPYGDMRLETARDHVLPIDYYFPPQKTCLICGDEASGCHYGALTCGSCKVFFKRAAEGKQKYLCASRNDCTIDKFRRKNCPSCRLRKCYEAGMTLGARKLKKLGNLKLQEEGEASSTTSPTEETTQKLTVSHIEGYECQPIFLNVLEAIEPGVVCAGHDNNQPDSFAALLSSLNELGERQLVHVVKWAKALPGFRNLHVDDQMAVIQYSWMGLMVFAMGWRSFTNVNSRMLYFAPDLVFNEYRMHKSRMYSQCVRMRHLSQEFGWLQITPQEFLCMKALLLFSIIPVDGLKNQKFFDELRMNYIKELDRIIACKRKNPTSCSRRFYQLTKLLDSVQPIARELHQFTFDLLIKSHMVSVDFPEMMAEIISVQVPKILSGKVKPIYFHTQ
Chain of human Constitutive Androstane Receptor (CAR), NR1I3 (gene 9970) (Q14994 whole entry, looked up): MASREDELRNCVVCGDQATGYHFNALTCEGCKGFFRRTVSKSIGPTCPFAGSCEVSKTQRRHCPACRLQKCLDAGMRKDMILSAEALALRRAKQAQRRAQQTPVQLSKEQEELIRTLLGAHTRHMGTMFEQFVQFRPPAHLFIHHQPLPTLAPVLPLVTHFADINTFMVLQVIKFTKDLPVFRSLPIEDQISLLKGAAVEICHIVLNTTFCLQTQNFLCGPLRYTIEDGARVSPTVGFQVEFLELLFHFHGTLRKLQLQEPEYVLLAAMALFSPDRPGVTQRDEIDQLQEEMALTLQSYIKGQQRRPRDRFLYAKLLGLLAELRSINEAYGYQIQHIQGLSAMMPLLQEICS
Chain of chimpanzee Androgen Receptor (AR), AR (gene 747460) (O97775 whole entry, looked up): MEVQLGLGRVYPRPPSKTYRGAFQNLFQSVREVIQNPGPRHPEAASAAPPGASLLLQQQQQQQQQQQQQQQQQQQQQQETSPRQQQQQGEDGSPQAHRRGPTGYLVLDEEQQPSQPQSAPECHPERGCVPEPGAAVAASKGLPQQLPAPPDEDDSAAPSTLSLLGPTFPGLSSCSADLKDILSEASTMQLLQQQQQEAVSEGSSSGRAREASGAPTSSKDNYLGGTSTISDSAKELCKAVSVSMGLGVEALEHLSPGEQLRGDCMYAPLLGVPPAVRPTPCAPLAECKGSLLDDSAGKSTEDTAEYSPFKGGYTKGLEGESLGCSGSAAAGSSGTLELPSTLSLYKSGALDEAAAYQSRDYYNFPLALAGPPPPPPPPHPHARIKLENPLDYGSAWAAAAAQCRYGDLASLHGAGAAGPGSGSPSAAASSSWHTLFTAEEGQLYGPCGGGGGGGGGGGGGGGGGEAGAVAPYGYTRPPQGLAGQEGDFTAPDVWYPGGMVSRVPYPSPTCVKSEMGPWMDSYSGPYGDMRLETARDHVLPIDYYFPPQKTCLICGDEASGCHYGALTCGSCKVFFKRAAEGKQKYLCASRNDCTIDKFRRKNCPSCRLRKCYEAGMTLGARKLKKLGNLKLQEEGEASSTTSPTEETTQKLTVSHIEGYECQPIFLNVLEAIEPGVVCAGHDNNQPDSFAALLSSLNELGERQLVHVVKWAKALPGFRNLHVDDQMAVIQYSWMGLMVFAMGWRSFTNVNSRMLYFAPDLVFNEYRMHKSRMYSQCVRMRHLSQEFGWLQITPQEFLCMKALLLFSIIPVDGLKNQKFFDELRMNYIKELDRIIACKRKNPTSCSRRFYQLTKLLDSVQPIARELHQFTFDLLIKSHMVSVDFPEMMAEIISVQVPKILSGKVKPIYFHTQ

Turning to `CC(=O)OC(C)(C)C1CC=C(C)CC1` (stereo not drawn), in [1], the outcome was inactive.

Turning to `Cc1ccc(C(C)(C)O)cc1`, in test [1], the result was inactive.

In general, AC50 refers to the concentration giving half of the maximal activity seen. With `C[C@]12CC[C@@H]3c4ccc(O)cc4CC[C@H]3[C@@H]1CC[C@@H]2O`, the AC50 with NCBI gene 100848466 was 0.00898 µM (active). Also, the outcome in test [2] was inactive.

In the case of `CC(C)(CO)CO`, the call in [3] was inactive.

In the case of `CCC(C)(C)C1CCC(=O)CC1`, the result in [3] was inactive.

Turning to `CNC(=C[N+](=O)[O-])NCCSCc1ccc(CN(C)C)o1`, the call in test [4], in test [5] and in test [6] was inactive.

Take `COc1ccc(OC)cc1`: the compound was called inactive in [4] and in test [5].

In the case of `CCCCCCCCOC(C)=O`, the compound was called inactive in test [4] and in test [5].

As for `Cc1cccc(C)c1`, the result in [4] and in [5] was inactive.

In the case of `CC(=O)Oc1c(C)c(C)c2c(c1C)CC[C@@](C)(CCC[C@H](C)CCC[C@H](C)CCCC(C)C)O2`, the compound was called inactive in [4] and in test [5].

Take `Nc1cc([N+](=O)[O-])ccc1C(=O)O`: the outcome in test [7] was inactive.

Consider `c1ccc(OCCOc2ccccc2)cc1`, for which the outcome in [7], in test [4], in [5] and in test [6] was inactive.

For `O=C(O)c1cc2ccccc2cc1O`, the compound was called inactive in test [7].

As to `C=C(C)C(=O)OCCC(C)OC(=O)C(=C)C` (stereo not drawn), the compound was classed as inactive in test [4] and in test [5].

For `CC(=O)Nc1cc(S(=O)(=O)O)cc2cc(S(=O)(=O)O)c(N=Nc3ccccc3)c(O)c12`, the call in test [4], in test [5] and in test [6] was inactive.

For the compound `O=C(O)CS`, the compound was classed as inactive in test [4] and in test [5].

On to `CCNC(=S)NCC`, for which the compound was called inactive in [7], in test [4], in test [5] and in test [6].

With `CC(=O)OC/C=C(C)/C=C/C=C(C)/C=C/C1=C(C)CCCC1(C)C`, the compound was called inactive in [4] and in test [5].

`CCC(C)C1CCCCC1=O` (stereo not drawn): the result in test [4] and in test [5] was inactive.

Consider `NC(=O)c1cccnc1`, for which the compound was called inactive in test [4] and in test [5].

Take `O=C(O)c1ccccc1O`: the outcome in test [4] and in [5] was inactive.

As to `CN(C)c1ccc(C=O)cc1`, the outcome in test [7] was inactive.

For `CCCCC/C=C\C=C\C(=O)OCC`, the concentration at half-maximal activity (AC50) in [7] was 42.7 µM (active). The compound was classed as inactive in test [4], in test [5] and in test [6].

Consider `CCCCCC1CCC(=O)O1` (stereo not drawn), for which the compound was called inactive in test [4], in [5] and in [6].

Consider `C1=COCCC1`, for which the compound was called inactive in test [4] and in [5].

Regarding `CC(C)CCCC(C)(C)O`, the compound was called inactive in test [8], in test [4] and in test [5].

As to `COC(=O)C(C)Oc1ccc(Oc2ncc(C(F)(F)F)cc2Cl)cc1` (stereo not drawn), the result in test [4] and in test [5] was inactive.

Consider `CCCCCCCC(=O)N(C)C`, for which the call in [4] and in test [5] was inactive.

In the case of `CC1=CCC(C(C)C)=CC1`, the result in [4] and in [5] was inactive.

Consider `CCCCCCC(C)O` (stereo not drawn), for which, in test [7], the half-maximal activity concentration (AC50) was 43.2 µM (active). The compound was called inactive in test [4], in test [5] and in test [6].

Take `NCCN1CCNCC1`: the call in [4] and in test [5] was inactive.

In the case of `CC1=CCC(=C(C)C)CC1`, the call in test [4] and in test [5] was inactive.

With `CCCC[N+](C)(CCCC)CCCC`, the outcome in test [4] and in test [5] was inactive.

Regarding `NNC(=O)OCc1ccccc1`, in test [7], the call was inactive.

As to `O=C(O)C1=NN(c2ccc(S(=O)(=O)O)cc2)C(=O)C1`, the result in test [4] and in test [5] was inactive.

As to `CCCCOCCOCCOCCO`, the outcome in [4] and in [5] was inactive.

For `CC(O)CNCC(C)O` (stereo not drawn), the AC50 in [4] was 18 µM (active). Moreover, in [5], the outcome was inactive.
